# Assay results published in the supplement of paper PMC4466140.
# B1: unnamed (peptide)
# chain: KDKKTKPTPPPKPSH
# Biological target: AgAbp1
# Assay: SPOT peptide array binding signal intensity (averaged, normalized) (arbitrary units (background-subtracted, floor 0; scale differs between SH3 domains)); higher = stronger binding of the SH3 domain to the peptide
# In short: (§1)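 GST-SH3 fusions from four yeast species, purified on glutathione Sepharose, were incubated at 10 μg/ml overnight at 4°C on membranes of synthetic 15-mer peptides in which cysteines were replaced with serines. Binding signal is the normalized, background-subtracted spot intensity averaged over replicates, in domain-specific arbitrary units.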
row,Binder,SPOT peptide array binding signal intensity
1,B1,494

# Biological target: AgBbc1
# Assay: as above
# In short: as §1
row,Binder,SPOT peptide array binding signal intensity
1,B1,26.8

# Biological target: AgBem1-D1
# Assay: as above
# In short: as §1
row,Binder,SPOT peptide array binding signal intensity
1,B1,60.5

# Biological target: AgBzz1-D1
# Assay: as above
# In short: as §1
row,Binder,SPOT peptide array binding signal intensity
1,B1,42

# Biological target: AgBzz1-D2
# Assay: as above
# In short: as §1
row,Binder,SPOT peptide array binding signal intensity
1,B1,48

# Biological target: AgCyk3
# Assay: as above
# In short: as §1
row,Binder,SPOT peptide array binding signal intensity
1,B1,≤ 0

# Biological target: AgFus1
# Assay: as above
# In short: as §1
row,Binder,SPOT peptide array binding signal intensity
1,B1,≤ 0

# Biological target: AgHof1
# Assay: as above
# In short: as §1
row,Binder,SPOT peptide array binding signal intensity
1,B1,19.5

# Biological target: AgHse1
# Assay: as above
# In short: as §1
row,Binder,SPOT peptide array binding signal intensity
1,B1,29

# Biological target: AgLsb1
# Assay: as above
# In short: as §1
row,Binder,SPOT peptide array binding signal intensity
1,B1,≤ 0

# Biological target: AgLsb4
# Assay: as above
# In short: as §1
row,Binder,SPOT peptide array binding signal intensity
1,B1,≤ 0

# Biological target: AgMyo5
# Assay: as above
# In short: as §1
row,Binder,SPOT peptide array binding signal intensity
1,B1,≤ 0

# Biological target: AgNbp2
# Assay: as above
# In short: as §1
row,Binder,SPOT peptide array binding signal intensity
1,B1,≤ 0

# Biological target: AgRvs167
# Assay: as above
# In short: as §1
row,Binder,SPOT peptide array binding signal intensity
1,B1,1.5

# Biological target: AgSho1
# Assay: as above
# In short: as §1
row,Binder,SPOT peptide array binding signal intensity
1,B1,34.5

# Biological target: AgSla1-D1-D2
# Assay: as above
# In short: as §1
row,Binder,SPOT peptide array binding signal intensity
1,B1,7

# Biological target: AgSla1-D3
# Assay: as above
# In short: as §1
row,Binder,SPOT peptide array binding signal intensity
1,B1,4

# Biological target: CaAbp1-D1
# Assay: as above
# In short: as §1
row,Binder,SPOT peptide array binding signal intensity
1,B1,275

# Biological target: CaAbp1-D2
# Assay: as above
# In short: as §1
row,Binder,SPOT peptide array binding signal intensity
1,B1,226

# Biological target: CaBbc1
# Assay: as above
# In short: as §1
row,Binder,SPOT peptide array binding signal intensity
1,B1,132

# Biological target: CaBem1-D1
# Assay: as above
# In short: as §1
row,Binder,SPOT peptide array binding signal intensity
1,B1,0.5

# Biological target: CaBzz1-D1
# Assay: as above
# In short: as §1
row,Binder,SPOT peptide array binding signal intensity
1,B1,1220

# Biological target: CaBzz1-D2
# Assay: as above
# In short: as §1
row,Binder,SPOT peptide array binding signal intensity
1,B1,715

# Biological target: CaCyk3
# Assay: as above
# In short: as §1
row,Binder,SPOT peptide array binding signal intensity
1,B1,≤ 0

# Biological target: CaFus1
# Assay: as above
# In short: as §1
row,Binder,SPOT peptide array binding signal intensity
1,B1,≤ 0

# Biological target: CaHof1
# Assay: as above
# In short: as §1
row,Binder,SPOT peptide array binding signal intensity
1,B1,1.5

# Biological target: CaHse1
# Assay: as above
# In short: as §1
row,Binder,SPOT peptide array binding signal intensity
1,B1,2

# Biological target: CaLsb1
# Assay: as above
# In short: as §1
row,Binder,SPOT peptide array binding signal intensity
1,B1,1

# Biological target: CaLsb4
# Assay: as above
# In short: as §1
row,Binder,SPOT peptide array binding signal intensity
1,B1,≤ 0

# Biological target: CaMyo5
# Assay: as above
# In short: as §1
row,Binder,SPOT peptide array binding signal intensity
1,B1,2.25

# Biological target: CaNbp2
# Assay: as above
# In short: as §1
row,Binder,SPOT peptide array binding signal intensity
1,B1,0.5

# Biological target: CaRvs167
# Assay: as above
# In short: as §1
row,Binder,SPOT peptide array binding signal intensity
1,B1,1.5

# Biological target: CaRvs167-3
# Assay: as above
# In short: as §1
row,Binder,SPOT peptide array binding signal intensity
1,B1,4.5

# Biological target: CaSho1
# Assay: as above
# In short: as §1
row,Binder,SPOT peptide array binding signal intensity
1,B1,6

# Biological target: CaSla1-D1-D2
# Assay: as above
# In short: as §1
row,Binder,SPOT peptide array binding signal intensity
1,B1,10

# Biological target: CaSla1-D3
# Assay: as above
# In short: as §1
row,Binder,SPOT peptide array binding signal intensity
1,B1,2

# Biological target: ScAbp1
# Assay: as above
# In short: as §1
row,Binder,SPOT peptide array binding signal intensity
1,B1,735
